Screening results from PubChem BioAssay.
PI5P4K alpha inh – qHTS for Inhibitors of phosphatidylinositol 5-phosphate 4-kinase (PI5P4K) | Phosphatidylinositol 5-phosphate 4-kinase type-2 alpha (Homo sapiens), P48426 | PI5P4Kalpha enzyme, ADP-Glo luminescence, 60 min; stronger effect = lower value | max response, % | 330,000 compounds, 1.2% hits; active = max response of -50% or lower; inconclusive = between -30% and -50%; inactive = -30% or higher; note: value at the top dose of about 77 µM; % is set by controls: 0 for no effect and ±100 for the full control effect
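Reactions run in 0.038 M HEPES pH 7.4, 0.28 mM EGTA, 0.1% CHAPS and 5% DMSO, with PI5P4Kalpha, substrate, compound and 5 microM ATP final, one hour at room temperature. Readout is ADP-Glo luminescence.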
G9a block – qHTS Assay for Inhibitors of Histone Lysine Methyltransferase G9a. AID 504332, 2011. Potency, µM (doses to about 102 µM), for the others: at the top dose activity, negative = inhibition, usual class: inhibitors. 350,000 compounds, 8.8% hits. G9a H3K9 monomethylation, AlphaScreen, 2 h. Histone-lysine N-methyltransferase EHMT2 (Homo sapiens), Q96KQ7; note: potency is the fitted concentration of half-maximal effect; % is set by controls: 0 for no effect and ±100 for the full control effect; nearly all actives have a fitted effect of over 75% in size
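G9a (20 nM) preincubated 15 min RT with compounds, then 500 nM biotinylated H3K9 peptide and 20 uM SAM added; 2 h RT reaction. Monomethyl-H3K9 product detected by AlphaScreen with anti-H3K9me1 antibody, streptavidin donor and anti-rabbit IgG acceptor beads.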
L3MBTL1 block – qHTS Assay for the Inhibitors of L3MBTL1; AID 485360, 2010; Potency, µM (titrated, usually from 57.1 µM), for the others: at the highest dose activity, negative = inhibition, hits mostly inhibitors; AlphaScreen L3MBTL1–H3K9me1 peptide binding; 230,000 compounds, 0.66% hits; note: potency is the fitted concentration of half-maximal effect; % is set by controls: 0 for no effect and ±100 for the full control effect; nearly all actives have a fitted effect of over 60% in size
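Read-out is AlphaScreen signal from streptavidin donor and nickel chelate acceptor beads (10 ug/mL final each) bridging L3MBTL1 (50 nM) and biotinylated K9-monomethylated H3(1-15) peptide (75 nM), after 30 min compound exposure at room temperature.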
HP1b binding inh – HTS for Inhibitors of HP1-beta Chromodomain Interactions with Methylated Histone Tails; Chromobox protein homolog 1 (Homo sapiens), P83916; AlphaScreen HP1-beta / biotin-H3K9me3 peptide binding; Potency, µM (highest dose often 114 µM), inactives show top-dose activity change, negative = inhibition, most hits filed as inhibitors; 390,000 compounds, 0.56% hits; AID 540317, 2011; note: potency is the fitted concentration of half-maximal effect; nearly all actives have a fitted effect of over 70% in size
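AlphaScreen: HP1-beta (50 nM) preformed 30 min with biotin-H3(1-18)K9me3 peptide (50 nM) in PBS pH 7.4, 0.01% Tween-20. Compound added for 30 min at RT, then streptavidin donor/nickel chelate acceptor beads (10 ug/mL) for 30 min.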
JMJD2A Tudor inh – qHTS Assay for Inhibitors of JMJD2A-Tudor Domain. Lysine-specific demethylase 4A (Homo sapiens), O75164. AlphaScreen JMJD2A-Tudor / H3K4me3 peptide binding. Potency, µM (top dose mostly 114 µM), without a hit: at the highest dose activity change, negative = inhibition, actives largely listed as inhibitors. 390,000 compounds, 4.4% hits; note: potency is the fitted concentration of half-maximal effect; % is set by controls: 0 for no effect and ±100 for the full control effect; nearly all actives have a fitted effect of over 50% in size
Target sequence (O75164 whole entry, looked up, the tested form may be a part): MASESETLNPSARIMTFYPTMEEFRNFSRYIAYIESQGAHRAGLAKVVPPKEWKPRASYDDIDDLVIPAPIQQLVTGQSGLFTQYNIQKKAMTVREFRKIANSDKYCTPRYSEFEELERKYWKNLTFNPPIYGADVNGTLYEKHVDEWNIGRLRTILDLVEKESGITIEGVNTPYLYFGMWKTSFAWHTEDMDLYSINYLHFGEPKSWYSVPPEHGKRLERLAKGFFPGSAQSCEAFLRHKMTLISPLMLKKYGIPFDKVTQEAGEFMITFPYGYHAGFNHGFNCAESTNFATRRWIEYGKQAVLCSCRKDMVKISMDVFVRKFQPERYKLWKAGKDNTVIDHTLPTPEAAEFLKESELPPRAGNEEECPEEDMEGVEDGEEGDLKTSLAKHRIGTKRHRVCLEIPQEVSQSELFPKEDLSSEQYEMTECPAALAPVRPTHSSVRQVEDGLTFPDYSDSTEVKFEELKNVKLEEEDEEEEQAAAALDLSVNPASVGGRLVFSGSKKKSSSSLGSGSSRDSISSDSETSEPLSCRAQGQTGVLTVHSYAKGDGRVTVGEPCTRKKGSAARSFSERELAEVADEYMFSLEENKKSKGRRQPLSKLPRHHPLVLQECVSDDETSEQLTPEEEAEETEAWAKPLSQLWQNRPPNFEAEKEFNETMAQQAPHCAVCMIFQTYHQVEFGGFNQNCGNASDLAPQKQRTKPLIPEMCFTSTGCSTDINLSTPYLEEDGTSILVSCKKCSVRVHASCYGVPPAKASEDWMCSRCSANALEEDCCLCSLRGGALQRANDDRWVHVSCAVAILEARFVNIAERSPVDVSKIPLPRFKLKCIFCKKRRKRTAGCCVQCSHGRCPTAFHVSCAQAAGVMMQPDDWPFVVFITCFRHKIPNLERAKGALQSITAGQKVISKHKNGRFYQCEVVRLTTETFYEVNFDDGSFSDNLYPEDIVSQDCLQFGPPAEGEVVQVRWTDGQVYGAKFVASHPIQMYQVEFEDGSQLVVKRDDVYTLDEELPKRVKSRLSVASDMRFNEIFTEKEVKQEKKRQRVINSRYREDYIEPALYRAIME
BAZ2B inh – qHTS Assay for Inhibitors of BAZ2B; Bromodomain adjacent to zinc finger domain protein 2B (Homo sapiens), Q9UIF8; AlphaScreen BAZ2B-H3K14Ac peptide displacement; Potency, µM (titrated, usually from 114 µM), without a hit: at the top dose activity change, negative = inhibition, actives largely listed as inhibitors; 360,000 compounds, 4.4% hits; AID 504333, 2011; note: potency is the fitted concentration of half-maximal effect; % is set by controls: 0 for no effect and ±100 for the full control effect; nearly all actives have a fitted effect of over 60% in size
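Complex of BAZ2B and biotin-H3K14Ac (50 nM apiece) forms over 30 min at RT, then faces library compounds up to 110 uM for another 30 min; AlphaScreen beads added, 20 min dark incubation, luminescence read.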
Starred values were filed as active, the others as inactive; ! = not active in a repeat; [ ] = another dose, or the depositor's remark. Shown are actives, neighbours in structure and some others; about 11% of the full set was active somewhere. Unless noted, calls come from the whole dose curve; as a rule, active = well fitted inhibition curve with a large enough effect; inconclusive = small, poorly fitted or top-dose-only effect; inactive = no such curve, though single readings can be large or run the other way.

How did O=C1NC(=O)C(=Cc2ccc(-c3cc(Cl)ccc3[N+](=O)[O-])o2)C(=O)N1 do in these assays?
PI5P4K alpha inh: -53*; G9a block: 4µM*; L3MBTL1 block: inconclusive; HP1b binding inh: inconclusive; JMJD2A Tudor inh: 25µM*; BAZ2B inh: 45µM*

How did O=c1[nH]c(O)c(C=Nc2ccccc2Oc2ccccc2)c(=O)[nH]1 do in these assays?
PI5P4K alpha inh: -10; G9a block: 2%; L3MBTL1 block: -8%; HP1b binding inh: 18%; JMJD2A Tudor inh: inconclusive; BAZ2B inh: -29%

What do the screens show for `O=C(COc1cccc(Cl)c1)N1CCN(CCc2ccncc2)CC1`?
G9a block: 4%[59 µM]; HP1b binding inh: 28%; JMJD2A Tudor inh: -13%; BAZ2B inh: -5%

What do the screens show for `C=C1C([C@@H](O)C[C@H](C)C2O[C@@]3(CCCCO3)CC[C@H]2C)OC2CC[C@@]3(CC[C@@H](/C=C/[C@@H](C)C4CC(C)=C[C@]5(O4)O[C@H](C[C@@](C)(O)C(=O)O)CCC5O)O3)OC2[C@@H]1O` (stereo partly specified)?
G9a block: 12%[59 µM]

How did CCc1ccccc1N1C(=O)/C(=C/c2ccc(N3CCN(C)CC3)o2)C(=O)NC1=S do in these assays?
PI5P4K alpha inh: inconclusive; G9a block: inconclusive; L3MBTL1 block: -2%; HP1b binding inh: inconclusive; JMJD2A Tudor inh: 56µM*; BAZ2B inh: inconclusive

What do the screens show for `CC(C)(C)NCc1cccn1-c1sc2c(c1C#N)CCCC2`?
PI5P4K alpha inh: -2; G9a block: inconclusive; L3MBTL1 block: -3%; HP1b binding inh: inconclusive; JMJD2A Tudor inh: 28µM*; BAZ2B inh: 56µM*

How did NCCc1c[nH]c2ccc(C(N)=O)cc12 do in these assays?
PI5P4K alpha inh: -1; G9a block: 35µM*!; L3MBTL1 block: 2%; HP1b binding inh: 39%; JMJD2A Tudor inh: 0%; BAZ2B inh: 0%

What do the screens show for `COc1cc(OC)c(/C=C2\C(=O)Nc3ccccc32)c(OC)c1`?
PI5P4K alpha inh: 5; G9a block: inconclusive; L3MBTL1 block: inconclusive; HP1b binding inh: inconclusive; JMJD2A Tudor inh: 56µM*; BAZ2B inh: 45µM*

How did NCC(CS(=O)(=O)O)c1ccc(Cl)cc1 (stereo unspecified) do in these assays?
G9a block: 7%[59 µM]

What do the screens show for `NC(=O)c1cccn(Cc2ccc(C(F)(F)F)cc2)c1=O`?
PI5P4K alpha inh: 12; G9a block: 12%; HP1b binding inh: 62%; JMJD2A Tudor inh: -14%[11.4 µM]; BAZ2B inh: -4%

What do the screens show for `Cc1cccc(-n2c(O)c(/C=C/C=Nc3ccccc3)c(=O)[nH]c2=O)c1`?
PI5P4K alpha inh: -17; G9a block: inconclusive; L3MBTL1 block: -3%; HP1b binding inh: 9%; JMJD2A Tudor inh: -22%; BAZ2B inh: -1%

What do the screens show for `CC1CC(C)C(=O)[C@H](C(O)CC2CC(=O)NC(=O)C2)C1` (stereo partly specified)?
G9a block: -30%[2.33 µM]

What do the screens show for `Cc1ccc(N2C(=O)NC(=O)/C(=C/c3ccoc3)C2=O)cc1`?
PI5P4K alpha inh: -83*; HP1b binding inh: 10µM*; JMJD2A Tudor inh: 10µM*; BAZ2B inh: 7.9µM*

What do the screens show for `Cc1ccccc1NC(=O)CCl`?
PI5P4K alpha inh: -1; G9a block: 5%; L3MBTL1 block: 6%; HP1b binding inh: 36%; JMJD2A Tudor inh: -9%; BAZ2B inh: 0%

How did O=C(Cc1ccccc1)N1CCN(C2CCCC2)CC1 do in these assays?
PI5P4K alpha inh: 3; G9a block: -31%[2.33 µM]; L3MBTL1 block: 30%; HP1b binding inh: -34%; JMJD2A Tudor inh: 32µM*; BAZ2B inh: inconclusive

Results for COc1ccc(CN2CCN(C(=O)Cc3ccccc3)CC2)cc1OC ?
PI5P4K alpha inh: -9

What do the screens show for `CC(=O)Nc1ccc(NC(=O)Oc2ccccc2)cc1`?
G9a block: inconclusive; L3MBTL1 block: -1%; HP1b binding inh: 9%; JMJD2A Tudor inh: -13%; BAZ2B inh: -21%

Results for COC(=O)C(C)Oc1ccc(Cc2ncc(C(F)(F)F)cc2Cl)cc1 (stereo unspecified) ?
PI5P4K alpha inh: -2; G9a block: 4%[2.33 µM]; HP1b binding inh: 117%; JMJD2A Tudor inh: 56%; BAZ2B inh: 80%

Results for COc1cc(C)cc(CN2CC=C(c3ccccc3)CC2)c1O ?
PI5P4K alpha inh: 13; G9a block: inconclusive; L3MBTL1 block: -10%; HP1b binding inh: -20%; JMJD2A Tudor inh: inconclusive

What do the screens show for `O=C(C[N+]12CCC(CC1)C(OC(=O)c1ccccc1)C2)c1ccc([N+](=O)[O-])cc1` (stereo unspecified)?
PI5P4K alpha inh: 2; L3MBTL1 block: 13%; HP1b binding inh: 32%; JMJD2A Tudor inh: -10%; BAZ2B inh: -4%

What do the screens show for `CN1CCc2nc3sc(C(=O)NC4CC4)c(N)c3cc2C1`?
PI5P4K alpha inh: 4; G9a block: 8.9µM*; L3MBTL1 block: -24%; HP1b binding inh: 17%; JMJD2A Tudor inh: inconclusive; BAZ2B inh: inconclusive

What do the screens show for `O=C(CN1CCCCC1)c1ccccc1Cl`?
PI5P4K alpha inh: -12; G9a block: 1.6µM*; L3MBTL1 block: 4%; HP1b binding inh: 38%; JMJD2A Tudor inh: -23%; BAZ2B inh: -1%

How did CCc1ccccc1N1C(=O)NC(=O)/C(=C\c2cc(C)n(C)c2C)C1=O do in these assays?
PI5P4K alpha inh: -1; G9a block: 9%[59 µM]; L3MBTL1 block: -5%; HP1b binding inh: inconclusive; JMJD2A Tudor inh: -15%; BAZ2B inh: -4%

How did C=CCn1c(-c2ccc([N+](=O)[O-])cc2)n[nH]c1=S do in these assays?
PI5P4K alpha inh: -21; G9a block: 5.6µM*; L3MBTL1 block: -5%; HP1b binding inh: 6%; JMJD2A Tudor inh: 8.9µM*; BAZ2B inh: -4%

What do the screens show for `CCc1ccccc1NC(=O)NNS(=O)(=O)c1cc(C)ccc1C`?
PI5P4K alpha inh: 8; G9a block: 58%; HP1b binding inh: 21%; JMJD2A Tudor inh: -14%; BAZ2B inh: 0%

What do the screens show for `Cc1ccc(Cl)cc1N1CCN(C(=O)C2CCN(Cc3nc(-c4ccc(Cl)cc4)oc3C)CC2)CC1`?
G9a block: inconclusive; HP1b binding inh: -16%; JMJD2A Tudor inh: inconclusive; BAZ2B inh: 8.9µM*

What do the screens show for `[O]=[Cd]`?
G9a block: 31%[59 µM]

Results for COc1cc(CN2CCN(C(=O)COc3ccccc3)CC2)cc(OC)c1OC ?
PI5P4K alpha inh: 5; G9a block: inconclusive; L3MBTL1 block: -3%; HP1b binding inh: -20%; JMJD2A Tudor inh: 3.2µM*; BAZ2B inh: inconclusive

How did CNC(C)[C@H](O)c1ccccc1 (stereo partly specified) do in these assays?
G9a block: -44%[2.33 µM]
